The record followed here is PubChem BioAssay (Tox21).

A short description of experiment [1]: qHTS RealTime-Glo MT Cell Viability Assay in HEK293 cells - 0 hour (AID 1224880). Further: top concentration of the series differs between compounds; nearly all actives have a fitted effect of over 45% in size. The method in brief: (§1)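 qHTS format; HEK293 cells with NanoLuc/prosubstrate reagent, 37 C/5% CO2 for 5 h pre-dosing; compounds 23 nL in DMSO; luminescence at each time point reflects viable cells.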
Experiment [2] can be described thus: A CellTox Green Cytotoxicity Assay to monitor cytotoxicity in HEK293 cells - 32 hour (AID 1224881). Further: nearly all actives have a fitted effect of over 40% in size. The method in brief: (§2)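 Each value comes from one timepoint of a single continuous run in which HEK293 cells with CellTox Green were exposed to compound for up to 40 h at 37 C, dye fluorescence rising with cell death.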
The nature of experiment [3]: A CellTox Green Cytotoxicity Assay to monitor cytotoxicity in HepG2 cells - 0 hour (AID 1224882). Further: nearly all actives have a fitted effect of over 35% in size. Put shortly:
(§3)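 Continuous culture of HepG2 cells with a membrane-impermeant DNA dye; rising fluorescence marks dead cells. Compound exposure lasted up to 40 h at 37 C, with reads every 8 h from 0 h.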

A short description of experiment [4]: A CellTox Green Cytotoxicity Assay to monitor cytotoxicity in HepG2 cells - 32 hour (AID 1224883). Further: nearly all actives have a fitted effect of over 50% in size. The method in brief:
as §3

Experiment [5] can be described thus: A CellTox Green Cytotoxicity Assay to monitor cytotoxicity in HEK293 cells - 8 hour (AID 1224884). Further: nearly all actives have a fitted effect of over 35% in size. Put shortly:
as §2

A short description of experiment [6]: qHTS RealTime-Glo MT Cell Viability Assay in HepG2 cells - 16 hour (AID 1224885). Further: nearly all actives have a fitted effect of over 50% in size. The method in brief: (§4)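 Compound treatment began 5 h after plating HepG2 cells (600/well) with NanoLuc luciferase and prosubstrate. Plates stayed at 37 C for 40 h; luminescence was captured at six time points, 0 h through 40 h.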
The nature of experiment [7]: qHTS RealTime-Glo MT Cell Viability Assay in HEK293 cells - 24 hour (AID 1224886). Further: top concentration of the series differs between compounds; nearly all actives have a fitted effect of over 50% in size. The method in brief: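 Quantitative high-throughput screen of the Tox21 10K library in HEK293: cells and RealTime-Glo reagents plated together, compound added at 5 h, luminescence monitored through 40 h at 37 C.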
Experiment [8] can be described thus: A CellTox Green Cytotoxicity Assay to monitor cytotoxicity in HEK293 cells - 16 hour (AID 1224888). Further: nearly all actives have a fitted effect of over 35% in size. Put shortly: as §2
A short description of experiment [9]: qHTS RealTime-Glo MT Cell Viability Assay in HepG2 cells - 0 hour (AID 1224889). Further: nearly all actives have a fitted effect of over 50% in size. Further: potency means the concentration at half of the fitted maximal effect. Put shortly:
as §4
For orientation: In qHTS, concentration-response curves come from the screen itself.

Experiment [10] in a line: qHTS RealTime-Glo MT Cell Viability Assay in HEK293 cells - 8 hour (AID 1224887). Put shortly: as §1

Several values for one entry are separate records, joined by “and”; a condition that tells them apart may be missing. Equal values may be shown once. Results filed as inconclusive are left out. Activity calls are given as the source filed them. The call rests on the fitted dose curve; in most records, active means well fitted curve in the direction sought with a large enough effect in the repeat runs; inconclusive means weak or mixed curves; inactive means no such curve, though single readings can be large; an effect the other way counts as inactive or inconclusive.

`c1ccc2ccccc2c1`: the Potency result in [1], in experiment [2], in experiment [3], in experiment [4], in experiment [5] and in [6] was “inactive” each time. In addition, the Potency entry in [7], in [8] and in [9] was “inactive” throughout.

With `CC(=O)[C@@]1(O)CC[C@H]2[C@@H]3CCC4=CC(=O)CC[C@]4(C)[C@H]3CC[C@@]21C`, the Potency result in [1], in experiment [2], in experiment [3], in experiment [4], in experiment [5] and in experiment [6] was “inactive” in each case. In addition, the Potency entry in [7] and in experiment [8] was “inactive” throughout. The Potency in [9] was 6.16 µM (active) and 8.49 µM (active).

For `Cn1c([N+](=O)[O-])cnc1COC(N)=O`, the Potency entry in [1], in experiment [2], in experiment [3], in experiment [4], in experiment [5] and in [6] was “inactive” throughout. Besides, the Potency result in experiment [7], in experiment [8] and in experiment [9] was “inactive” in each case.

For `C=C(C)C(=O)OCCC[Si](OC)(OC)OC`, the Potency result in experiment [1], in experiment [2], in experiment [3], in [4], in experiment [5] and in experiment [6] was “inactive” in each case. In addition, the Potency entry in experiment [7], in [10], in experiment [8] and in [9] was “inactive” in each case.

For `O=S(=O)(O)c1cc(S(=O)(=O)O)c2c(N=Nc3ccccc3)c(O)ccc2c1`, the Potency result in experiment [1], in [2], in experiment [3], in experiment [4], in [5] and in experiment [6] was “inactive” each time. Besides, the Potency entry in [7], in experiment [10], in experiment [8] and in experiment [9] was “inactive” in each case.

As for `OC[C@@H](O)[C@@H](O)[C@H](O)[C@@H](O)CO`, the Potency result in [1], in [2], in experiment [3], in experiment [4], in experiment [5] and in [6] was “inactive” in each case. The Potency entry in experiment [7], in experiment [10], in experiment [8] and in experiment [9] was “inactive” each time.

`C=C(C)C(=O)OCCCCCC`: the Potency entry in experiment [1], in experiment [2], in experiment [3], in experiment [4], in experiment [5] and in experiment [6] was “inactive” in each case. In addition, the Potency result in [7], in [10], in experiment [8] and in experiment [9] was “inactive” in each case.

On to `OC1CCCC1`, for which the Potency result in experiment [1], in experiment [2], in experiment [3], in [4], in experiment [5] and in [6] was “inactive” throughout. Also, the Potency entry in experiment [7], in [10], in [8] and in experiment [9] was “inactive” in each case.

For `c1ccc2[nH]cnc2c1`, the Potency result in experiment [1], in experiment [2], in [3], in experiment [4], in experiment [5] and in experiment [6] was “inactive” each time. The Potency entry in experiment [7], in [8] and in experiment [9] was “inactive” each time.

Turning to `CC(C)(C)C1CCC(O)CC1` (stereo not drawn), the Potency entry in experiment [1], in experiment [2], in experiment [3], in experiment [4], in experiment [5] and in experiment [6] was “inactive” throughout. The Potency entry in [7], in [10], in experiment [8] and in [9] was “inactive” in each case.

`C[C@@H]1O[C@@H](OC[C@H]2O[C@@H](Oc3c(-c4ccc(O)c(O)c4)oc4cc(O)cc(O)c4c3=O)[C@H](O)[C@@H](O)[C@@H]2O)[C@H](O)[C@H](O)[C@H]1O`: the Potency result in experiment [1], in experiment [2], in experiment [3], in experiment [4], in experiment [5] and in [6] was “inactive” in each case. Besides, the Potency result in experiment [7], in [10], in experiment [8] and in experiment [9] was “inactive” in each case.

Turning to `O=C(c1ccc(O)cc1)c1ccc(O)cc1O`, the Potency entry in experiment [1], in experiment [2], in experiment [3], in experiment [4], in experiment [5] and in experiment [6] was “inactive” each time. Further, the Potency entry in experiment [7], in experiment [10], in experiment [8] and in experiment [9] was “inactive” throughout.

As to `Nc1nc2ncc(CNc3ccc(C(=O)N[C@@H](CCC(=O)O)C(=O)O)cc3)nc2c(=O)[nH]1`, the Potency entry in experiment [1], in [2], in [3], in experiment [4], in [5] and in experiment [6] was “inactive” each time. Besides, the Potency entry in [7], in [10], in experiment [8] and in [9] was “inactive” in each case.

On to `CCCCNC(N)=O`, for which the Potency entry in experiment [1], in [2], in experiment [3], in [4], in experiment [5] and in [6] was “inactive” in each case. The Potency result in experiment [7], in [10], in [8] and in [9] was “inactive” in each case.

For `O=Nc1ccc(O)cc1`, the Potency entry in [1], in experiment [2], in experiment [3], in experiment [4], in [5] and in experiment [6] was “inactive” each time. Besides, the Potency entry in [7], in experiment [8] and in [9] was “inactive” throughout.

Turning to `Cc1ccc(N)c(S(=O)(=O)O)c1`, the Potency result in experiment [1], in [2], in experiment [3], in experiment [4], in experiment [5] and in [7] was “inactive” in each case. Besides, the Potency entry in experiment [10], in experiment [8] and in [9] was “inactive” throughout.

For the compound `C=CC(=O)OCCCCCCCC(C)C`, the Potency result in [1], in experiment [2], in experiment [3], in experiment [4], in experiment [5] and in experiment [7] was “inactive” in each case. Besides, the Potency entry in [10], in [8] and in [9] was “inactive” in each case.

Turning to `O=[N+]([O-])C(CO)(CO)CO`, the Potency result in experiment [1], in experiment [2], in experiment [3], in experiment [4], in [5] and in [7] was “inactive” throughout. The Potency entry in [10], in [8] and in experiment [9] was “inactive” in each case.

In the case of `CC1=C(CC(=O)O)c2cc(F)ccc2/C1=C\c1ccc(S(C)=O)cc1` (stereo not drawn), the Potency result in [1], in experiment [2], in experiment [3], in [4], in [5] and in [7] was “inactive” throughout. Also, the Potency entry in experiment [10], in experiment [8] and in [9] was “inactive” each time.

Turning to `NCc1cccc(CN)c1`, the Potency entry in experiment [1], in experiment [3], in [4], in [5], in [6] and in experiment [7] was “inactive” each time. For the same compound, the Potency result in experiment [10], in experiment [8] and in experiment [9] was “inactive” each time.

Turning to `O=C(Cl)c1c(Cl)c(Cl)c(C(=O)Cl)c(Cl)c1Cl`, the Potency result in experiment [1], in [2], in [3], in experiment [4], in experiment [5] and in [6] was “inactive” in each case. Moreover, the Potency entry in [7], in experiment [8] and in [9] was “inactive” in each case.

Consider `O=[N+]([O-])c1cccc(Cl)c1`, for which the Potency result in experiment [1], in experiment [2], in experiment [3], in experiment [4], in [5] and in experiment [7] was “inactive” in each case. Besides, the Potency entry in experiment [8] and in experiment [9] was “inactive” in each case.

For `CCCCCCC(C)(C)S`, the Potency entry in experiment [1], in [2], in experiment [3], in [4], in experiment [5] and in experiment [7] was “inactive” each time. Further, the Potency entry in [8] and in experiment [9] was “inactive” each time.

For the compound `Cc1cc(O)cc(C)c1Cl`, the Potency result in experiment [1], in experiment [2], in experiment [3], in [4], in experiment [5] and in experiment [7] was “inactive” throughout. Also, the Potency entry in experiment [8] and in experiment [9] was “inactive” each time.
